The supplement of paper PMC12669032
Unmarked numbers belong to inactive results.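 How the source made its calls: active = AUC reduced over 20% with Padj below 0.05 in at least 2 of 3 replicates; inactive = otherwise.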

Assays:
Roseburia intestinalis = assay: growth AUC relative to DMSO control (median of replicates) (fraction); higher = more growth (less inhibition), active = hit call of the paper; settings: 20 µM; 24 h
How it was run: (§1)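 Hourly OD600 readings over 24 h tracked anaerobic gut bacterial monocultures grown at 37 °C in mGAM from OD600 0.05 with 20 µM compound (1% DMSO). After the minimum OD was set to 0, area under the growth curve was normalised to the plate median of solvent-only wells, or to row and column medians on the industrial chemical plate. Values are medians of three biological replicates grown on separate days.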

Streptococcus salivarius = assay: as above; settings: 20 µM; 24 h
How it was run: as §1

| Compound | growth AUC (Roseburia intestinalis) | growth AUC (Streptococcus salivarius) |
| --- | --- | --- |
| CCSC(=O)N(CC)CC | 1.06 | 0.954 |
| ClC(COCC(Cl)C(Cl)(Cl)Cl)C(Cl)(Cl)Cl (centres undefined) | 1.01 | 1.02 |
| CC(C)c1cc(Oc2ccccc2)cc(C(C)C)c1NC(=S)NC(C)(C)C | 0.926 | 0.992 |
| C=O | 1.1 | 1 |
| CC(C)CCCCCCc1ccc(O)cc1 | 0.958 | 0.965 |
| COC(=O)c1ccccc1S(=O)(=O)NC(=O)Nc1nc(OC(F)F)cc(OC(F)F)n1 | 1.01 | 0.994 |
| COC(=O)c1ccccc1S(=O)(=O)NC(=O)n1nc(OCC(C)O)n(C)c1=O (centres undefined) | 1.01 | 1 |
| S=C([S-])NCCNC(=S)[S-].[Zn+2] | 0.975 | 0.97 |
| Oc1ccccc1 | 1.04 | 0.987 |
| CCSC(=O)N(CC(C)C)CC(C)C | 1.01 | 0.997 |
| Nc1cc(Cl)nc(C(=O)O)c1Cl | 1.01 | 1.03 |
| CC1CN(C2CCCCCCCCCCC2)CC(C)O1 (mixture of isomers) | 0.992 | 1 |
| O.O=C(Nc1ccc([N+](=O)[O-])cc1Cl)c1cc(Cl)ccc1O | 0.869 | 0.085 (active) |
| COC1CCC2(CC1)NC(=O)C(O)(c1cc(C)ccc1C)C2=O (centres undefined) | 1.01 | 1.01 |
| O=C(NCc1ncc(C(F)(F)F)cc1Cl)c1c(Cl)cccc1Cl | 0.968 | 0.967 |
| CCOC(=O)c1nc(C(Cl)(Cl)Cl)n(-c2ccc(Cl)cc2Cl)n1 | 0.949 | 0.992 |
| CCCCC(CC)COC(=O)COc1ccc(Cl)cc1C (centres undefined) | 0.93 | 0.978 |
| CCOC(=O)C(C)N(C(=O)c1ccccc1)c1ccc(Cl)c(Cl)c1 (centres undefined) | 0.958 | 0.947 |
| CCCCCC(C)OC(=O)COc1ccc(Cl)c2cccnc12 (centres undefined) | 0.931 | 0.877 |

| Compound | growth AUC (Roseburia intestinalis) | growth AUC (Streptococcus salivarius) |
| --- | --- | --- |
| COC(=O)CC(NC(=O)[C@@H](NC(=O)OC(C)C)C(C)C)c1ccc(Cl)cc1 (some centres undefined) | 0.975 | 0.953 |
| CCOc1ccc(C2(C(=O)OC(C#N)c3cccc(Oc4ccccc4)c3)CC2(Cl)Cl)cc1 (centres undefined) | 0.951 | 0.891 |
| CCCCOCCOC(=O)COc1nc(Cl)c(Cl)cc1Cl | 0.995 | 0.998 |
| CS(=O)(=O)c1ccc(C(=O)C2C(=O)C(O)CC(O)C2=O)c(Cl)c1COCC(F)(F)F (centres undefined) | 1.03 | 1.03 |
| COC(=O)CSc1cc(N=c2sc(=O)n3n2CCCC3)c(F)cc1Cl | 0.971 | 0.946 |
| CCOC(=O)c1ccc(O)cc1 | 0.888 | 1.01 |
| COc1cc(OC)nc(NC(=O)NS(=O)(=O)N(C)S(C)(=O)=O)n1 | 0.99 | 1.02 |
| CCOCCc1ccc(OCCNc2ncnc(CC)c2Cl)c(C)c1C | 0.923 | 1 |
| O=C(Nc1ccc(Cl)cc1C(O)c1ccccc1)c1ccncc1 (centres undefined) | 0.994 | 1 |
| CCc1cccc(CC)c1N(COC)C(=O)C(=O)O | 1 | 1.02 |
| CCc1cccc(C)c1N(C(=O)C(=O)O)[C@@H](C)C(=O)O | 0.973 | 0.943 |
| CCOC(=O)Cn1c(=O)sc2cccc(Cl)c21 | 0.968 | 0.961 |
| COC(=O)c1ccc(C(F)(F)F)nc1S(=O)(=O)[N-]C(=O)Nc1nc(OC)cc(OC)n1.[Na+] | 0.941 | 1.02 |
| COc1nc(N)nc(NC(C)(C)C)n1 | 0.943 | 1.03 |
| O=C(NC(=O)c1c(F)cccc1F)Nc1cc(C(F)(F)F)cc(C(F)(F)F)c1Cl | 0.942 | 0.922 |
| CCSc1nc(NC(C)C)nc(NC(C)C)n1 | 0.96 | 0.999 |
| COc1ccc(NC(=O)N(C)C)cc1Cl | 0.925 | 0.927 |
| O=[N+](Nc1ccccc1)c1ccccc1 | 0.944 | 1.06 |
